Laboratory results reported in PubChem BioAssay AID1159580 (chemical genetic matrix, 2015).
Screen size: about 5,500 compounds; about 2,000 (36%) were called active. Not shown: some 18% with an inconclusive outcome. Rule as the data show it: active = normalized growth mostly below about 0.91 (no sharp cut-off); inconclusive = no clear call, values can overlap the other calls; inactive = mostly above about 0.92. The list shows a part of the results.

Assay: chemical genetic growth profiling, strain panel (AID 1159580);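 also: tested at 20 µM; growth read once vehicle control cultures reached saturation at 30 °C; 1 = growth at the plate median or of vehicle wells; lower values mean less growth of the strain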
Settings: S. cerevisiae deletion strains, growth OD

Measured: normalized growth

S=C(S)N1CCCC1
active: locus YAL013W, strain DEP1, hits give low values 0.676 | locus YDR150W, strain NUM1, hits give low values 0.634 | locus YDR363W, strain ESC2, hits give low values 0.804 | locus YJR075W, strain HOC1, hits give low values 0.52 | locus YNL197C, strain WHI3, hits give low values 0.409 | locus YOR083W, strain WHI5 (second series), hits give low values 0.175 | locus YPL055C, strain LGE1, hits give low values 0.454 | locus YPL241C, strain CIN2, hits give low values 0.943
inactive: locus YAL040C, strain CLN3, hits give low values 1 | locus YER002W, strain NOP16, hits give low values 0.992 | locus YGR078C, strain PAC10, hits give low values 0.977 | locus YNL175C, strain NOP13, hits give low values 0.98 | locus YNL224C, strain SQS1, hits give low values 0.966 | locus YNL322C, strain KRE1, hits give low values 0.916
